Values of other authors as cited in article PMC11062922 (Nature Chemical Biology, 2023).

Assays:
[1] = tested on: JAK1(JH2domain-pseudokinase)
[2] = tested on: JAK2(JH1domain-catalytic)
[3] = tested on: RSK1(Kin.Dom.1-N-terminal)
[4] = tested on: RSK3(Kin.Dom.1-N-terminal)
[5] = tested on: TYK2(JH2domain-pseudokinase)

Measured: KINOMEScan

COc1cc(Nc2ncc3c(C)nc(-c4cc5ccccc5[nH]4)n3n2)cc(OC)c1OC [GW869516X]
active: AMPK-alpha1 89% | AMPK-alpha2 61% | BLK 60% | CIT 100% | CLK1 88% | CLK2 75% | CSNK2A1 96.4% | CSNK2A2 99.7% | DDR1 52% | DDR2 52% | DYRK1A 85% | DYRK1B 81% | EPHB1 58% | FLT3-autoinhibited 75% | FLT3 96.3% | GCN2(Kin.Dom.2,S808G) 88% | HIPK1 79% | INSRR 53% | [1] 98.5% | [2] 54% | KIT 72% | LCK 71% | MAP3K4 52% | MEK5 78% | MERTK 56% | MLK1 93.8% | MLK2 89% | MLK3 87% | NEK11 86% | NEK2 70% | NEK3 89% | NEK5 99% | NEK6 99.6% | NEK7 99.7% | NEK9 90% | PAK3 69% | PIP5K1C 89% | PIP5K2C 90.3% | PKAC-beta 51% | [3] 91.7% | [4] 66% | SLK 63% | SRC 90.1% | STK16 86% | SYK 53% | TBK1 58% | [5] 82% | ULK2 51% | WEE2 85%
